Screens: PubChem, National Center for Advancing Translational Sciences (NCATS)
NPC1 promoter act – activates the NPC1 promoter; Huh7 NPC1 promoter luciferase reporter, 24 h; Potency, µM (titrated, usually from 9.22 µM), usual class: activators; 2.4% of 320,000 active; note: nearly all actives have a fitted effect of over 60% in size
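Stably transfected Huh7 (NPC1 promoter→luciferase), 1500 cells/well in Opti-MEM + 10% FBS, 2 h settle, then compound 24 h at 37 °C. Luminescence after 10 min with Amplite reagent.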
SMN2 splice enh – increases expression of the SMN2 splice variant. HEK293 SMN2-luciferase splicing reporter, luminescence, 30-36 h. Potency, µM (highest dose often 46.1 µM), actives largely listed as activators. 2.8% of 210,000 active; note: nearly all actives have a fitted effect of over 55% in size
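qHTS luciferase splicing reporter: luminescence rises when SMN2 exon 7 is included in transfected HEK293 cells. Compound exposure lasted 30-36 h at 37C, with 4.5 mM final sodium butyrate as control, followed by a ONE-Glo read.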
Rab9 promoter act – Rab9 promoter activation. Huh7 Rab9 promoter-luciferase reporter, luminescence, 24 h. Potency, µM (series often up to 9.22 µM), most hits filed as activators. 2.8% of 320,000 active. AID 485297; note: nearly all actives have a fitted effect of over 60% in size
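Stable Rab9-luc Huh7, 1500 cells/well, 2 h settle; cmpd in DMSO, 24 h, 37 °C/5% CO2; luciferase reagent 10 min RT; luminescence.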
KinaseGlo FLuc – blocks Kinase-Glo luciferase, a counter-screen artifact | 0.28% of 200,000 active | Kinase-Glo luciferase, ATP luminescence, 8 min | Potency, µM (doses to about 38.3 µM), usual class: inhibitors; note: nearly all actives have a fitted effect of over 60% in size
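Compounds were added to a substrate mix at pH 7.2 (50 mM imidazole, 10 uM ATP, within the enzyme's linear range), followed by Kinase-Glo detection reagent; luminescence was measured after 8 minutes at ambient temperature.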
ELG1 genotox – inducers of genotoxicity in HEK293T ELG1-luciferase cells; 1.3% of 330,000 active; HEK293T ELG1-luciferase reporter, luminescence, 16 h; AID 504466; Potency, µM (doses to about 46 µM), hits mostly activators; note: nearly all actives have a fitted effect of over 60% in size
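Genotoxic stress is detected as increased luminescence from luciferase-tagged ELG1 in HEK293T cells, measured with ONE-Glo after a 16 hr treatment at 37 °C.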
FLuc modulator – counter-screen for miR-21 project: firefly luciferase inhibitors or activators; P08659; purified FLuc, Km substrates, luminescence inhibition; Potency, µM (doses to about 57.5 µM), usual class: inhibitors; 6.9% of 360,000 active; note: nearly all actives have a fitted effect of over 55% in size
Target sequence (P08659 whole entry, looked up): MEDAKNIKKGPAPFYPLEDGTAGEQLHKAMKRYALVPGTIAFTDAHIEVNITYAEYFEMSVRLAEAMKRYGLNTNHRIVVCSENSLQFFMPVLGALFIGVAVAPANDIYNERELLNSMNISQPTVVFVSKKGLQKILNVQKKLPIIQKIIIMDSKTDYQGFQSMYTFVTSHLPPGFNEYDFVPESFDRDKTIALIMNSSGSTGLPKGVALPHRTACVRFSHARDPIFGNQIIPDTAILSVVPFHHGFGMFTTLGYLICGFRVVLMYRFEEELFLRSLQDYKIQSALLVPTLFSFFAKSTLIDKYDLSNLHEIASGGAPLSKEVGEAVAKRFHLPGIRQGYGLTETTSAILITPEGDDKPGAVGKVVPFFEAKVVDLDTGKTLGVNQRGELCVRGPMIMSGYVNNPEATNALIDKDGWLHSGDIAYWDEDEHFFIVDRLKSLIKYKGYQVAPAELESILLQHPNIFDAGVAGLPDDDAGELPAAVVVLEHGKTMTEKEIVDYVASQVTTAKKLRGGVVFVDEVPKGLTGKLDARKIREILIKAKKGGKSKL
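Biochemical qHTS of compounds, final roughly 60 µM downward over six points, against 10 nM purified firefly luciferase using Km concentrations of substrates (10 uM D-luciferin, 10 uM ATP) in Tris acetate pH 7.5 buffer; luminescence output.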
A number is an active result; [ ] = remark or other dose. This is a sample that favours compounds with a hit; in the whole collection about 7.3% have one here. Calls come from the whole dose curve; as a rule, active = well fitted curve in the direction sought with a large enough effect; inconclusive = small, poorly fitted or top-dose-only effect, or another doubt; inactive = no such curve, though single readings can be large; an effect the other way counts as inactive or inconclusive.

For COc1ccc(/C=C/C(=O)c2ccc3c(c2)OCO3)c(OC)c1 the results were NPC1 promoter act 3.2µM, SMN2 splice enh 16µM, Rab9 promoter act 2.8µM, KinaseGlo FLuc inconclusive, ELG1 genotox 5.8µM and FLuc modulator 2.1µM.
`COc1ccc(C(=O)Nc2ccccc2C(=O)N/N=C/c2cccc3ccccc23)cc1` gave NPC1 promoter act inconclusive, SMN2 splice enh inactive, Rab9 promoter act inconclusive, KinaseGlo FLuc 5µM, ELG1 genotox inactive and FLuc modulator 0.085µM.
Screening COc1nc(C)ccc1-c1noc(-c2ccncc2)n1 returned NPC1 promoter act inconclusive, SMN2 splice enh 14.1µM, Rab9 promoter act inconclusive, KinaseGlo FLuc inactive, ELG1 genotox inconclusive and FLuc modulator 13.5µM.
COc1cc(-c2c(-c3ccsc3)sc3ccccc23)cc(OC)c1OC was read as NPC1 promoter act inactive, Rab9 promoter act inactive, ELG1 genotox inactive and FLuc modulator inactive.
For CC(C)(C)N=C1NN=C(c2ccc(Cl)cc2)CS1 the results were NPC1 promoter act 0.794µM, Rab9 promoter act 0.631µM, ELG1 genotox inconclusive and FLuc modulator 2.69µM.
Screening O=C(O)COc1ccccc1/C=N/NC(=O)c1cc2ccccc2cc1O returned NPC1 promoter act inactive, Rab9 promoter act inactive, ELG1 genotox inactive and FLuc modulator 7.6µM.
For CCc1ccc(Nc2nnc(-c3cc4cc(OC)ccc4oc3=O)s2)cc1 the results were FLuc modulator inactive.
Screening Cc1cccc(NC(=O)c2ccc(COc3ccc4ccccc4c3)o2)n1 returned NPC1 promoter act inactive, Rab9 promoter act inactive, KinaseGlo FLuc inactive, ELG1 genotox inactive and FLuc modulator inconclusive.
CCN(c1ccc(C)cc1C)S(=O)(=O)c1nnc(NC(=O)CC(C)C)s1 was read as FLuc modulator inactive.
For CCOc1ccc(-c2csc(NC(=O)c3ccco3)n2)cc1 the results were NPC1 promoter act inactive, Rab9 promoter act inconclusive, ELG1 genotox inconclusive and FLuc modulator 12µM.
For O=C(O)c1sc2cccc(Cl)c2c1Cl the results were NPC1 promoter act inactive, Rab9 promoter act inactive, KinaseGlo FLuc inactive, ELG1 genotox inactive and FLuc modulator 5.4µM.
Screening CCOc1ccc(C(=O)Nc2ncccc2Cl)cc1 returned NPC1 promoter act inconclusive, Rab9 promoter act inconclusive, KinaseGlo FLuc inactive, ELG1 genotox inconclusive and FLuc modulator 15µM.
CC(=O)OC1CC(C)OC(C)O1 (configuration not stated) was read as SMN2 splice enh inactive.
O=C(COc1ccccc1)Nc1nc2ccccc2[nH]1 was read as NPC1 promoter act inconclusive, SMN2 splice enh inconclusive, Rab9 promoter act 3.5µM, KinaseGlo FLuc inactive, ELG1 genotox 4.5µM and FLuc modulator 12µM.
Screening COc1ccc(CCNC(=O)C(CC(C)C)N2Cc3ccccc3C2=O)c(OC)c1OC (configuration not stated) returned FLuc modulator inactive.
COc1cccc(NC(=O)Cn2c(=O)n(CCCCC(=O)NCCc3ccccc3)c(=O)c3ccccc32)c1 was read as SMN2 splice enh inactive and FLuc modulator inactive.
Screening COc1ccc(C2=NN(c3ccc(C(=O)O)cc3)C(c3ccc(OC)c(OC)c3)C2)cc1 (configuration not stated) returned NPC1 promoter act inactive, Rab9 promoter act inactive, ELG1 genotox 23µM and FLuc modulator inconclusive.
`CN(C)c1ccc(-c2nc3cnccn3c2Nc2ccc3c(c2)OCCO3)cc1` gave NPC1 promoter act inconclusive, Rab9 promoter act inconclusive, ELG1 genotox inactive and FLuc modulator 11µM.
Screening CCc1cc(CNC(=O)c2cc(COc3ccc(C)nc3)on2)on1 returned NPC1 promoter act inconclusive, Rab9 promoter act inconclusive, ELG1 genotox inconclusive and FLuc modulator 16.9µM.
Screening COc1ccc2c(c1)CCc1c-2n[nH]c1C(=O)O returned NPC1 promoter act inactive, SMN2 splice enh inactive, Rab9 promoter act inactive, KinaseGlo FLuc inactive, ELG1 genotox inactive and FLuc modulator 11µM.
`O=c1[nH]c(CSc2ccccn2)nc2c1cnn2-c1ccccc1` gave NPC1 promoter act inactive, SMN2 splice enh inactive, Rab9 promoter act inactive, KinaseGlo FLuc inactive, ELG1 genotox inactive and FLuc modulator inconclusive.
For CCc1ccc(NC(=O)C2CCCN2C(=O)NC2CCCCC2)cc1 (configuration not stated) the results were NPC1 promoter act inactive, Rab9 promoter act inactive, ELG1 genotox inactive and FLuc modulator inactive.
For COc1ccc(S(=O)(=O)N2CCCCCC2)cc1C(=O)N1CCCCC1 the results were NPC1 promoter act inactive, Rab9 promoter act inactive, ELG1 genotox inconclusive and FLuc modulator 17µM.
`COc1ccc(C(=O)/C=C/c2ccc3c(c2)OCCO3)cc1` gave NPC1 promoter act inactive, Rab9 promoter act inconclusive, ELG1 genotox inactive and FLuc modulator 1.7µM.
Screening Cc1ccccc1C(=O)NNC(=O)c1ccc(F)cc1 returned NPC1 promoter act inactive, SMN2 splice enh inactive, Rab9 promoter act inactive, KinaseGlo FLuc inactive, ELG1 genotox inactive and FLuc modulator inactive.
COC(=O)c1ccc(C(NC(=O)OCc2ccccc2)/C(F)=C/[C@@H](C)C(=O)NC2CCCCC2)cc1 (some centres not stated) was read as SMN2 splice enh inactive and KinaseGlo FLuc inactive.
Screening CCOc1ccc(-c2csc(/C(C#N)=C\c3ccc(O)c([N+](=O)[O-])c3)n2)cc1 returned NPC1 promoter act inactive, SMN2 splice enh inactive, Rab9 promoter act inactive, KinaseGlo FLuc inactive, ELG1 genotox inactive and FLuc modulator 4.26µM.
Screening CC(/C=N/NC(=O)c1cccnc1)=C\c1ccco1 returned NPC1 promoter act inactive, SMN2 splice enh inconclusive, Rab9 promoter act inconclusive, KinaseGlo FLuc inactive, ELG1 genotox inactive and FLuc modulator inactive[2.3 µM].
`O=C(c1ccc(CS(=O)c2ccccc2Cl)o1)N1CCOCC1` (configuration not stated) gave NPC1 promoter act inactive, Rab9 promoter act inactive, ELG1 genotox inactive and FLuc modulator inactive.
`CCCn1c(=O)c2sccc2n2c(CCCC(=O)N3CCN(c4ccc(OC)cc4)CC3)nnc12` gave FLuc modulator inactive.
For Nc1c(C(=O)Nc2ccc(Cl)c(C(=O)O)c2)sc2nc3c(cc12)CCCC3 the results were NPC1 promoter act inconclusive, Rab9 promoter act inconclusive, ELG1 genotox inactive and FLuc modulator 2.7µM.
`Cc1nc2ccc(NC(=O)Cc3cccc(F)c3)cc2s1` gave NPC1 promoter act inactive, SMN2 splice enh inactive, Rab9 promoter act inactive, KinaseGlo FLuc inactive, ELG1 genotox inactive and FLuc modulator 19µM.
Cc1ccc(NC(CC(=O)c2ccccc2)C(=O)O)cc1Cl (configuration not stated) was read as NPC1 promoter act inactive, Rab9 promoter act inconclusive, ELG1 genotox inconclusive and FLuc modulator 2.1µM.
COc1ccc(NS(=O)(=O)c2cc(OCC(N)=O)c(C)cc2Cl)cc1 was read as NPC1 promoter act inactive, SMN2 splice enh inactive, Rab9 promoter act inactive, KinaseGlo FLuc inactive, ELG1 genotox inactive and FLuc modulator inactive.
`COc1ccc(NC(=O)CC2NCCNC2=O)c(OC)c1` (configuration not stated) gave SMN2 splice enh inactive and FLuc modulator inactive.
